This is a sample that favours compounds with a hit; in the whole collection about 7.6% have one here.
p53 reactivator = qHTS assay for re-activators of p53 using a Luc reporter; 320,000 tested, 0.063% active; AID 504706, 2011; H1299 p53-A138V BP100-luciferase reporter, luminescence, 24 h; Potency, µM (highest dose often 92.2 µM), for the others: top-dose activity change, positive = activation, hits mostly activators; further: potency means the concentration at half of the fitted maximal effect; % of control where 0% means no effect; nearly all actives have a fitted effect of over 45% in size
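H1299 (p53-null), stable ts p53-A138V + BP100-Luc; 1000 cells/well, Opti-MEM/10% FBS; cpd 4 pt, 1:5; 24 h, 37 deg C, 5% CO2; detection reagent 10 min RT; luminescence.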
VP16 counter = VP16 counterscreen qHTS for inhibitors of ROR gamma transcriptional activity; Potency, µM (doses to about 53.6 µM), for inactives: at the highest dose activity, negative = inhibition, hits mostly inhibitors; AID 2546, 2010; Drosophila S2 Gal4-VP16 UAS-luciferase, luminescence, 20 h; 310,000 tested, 3.5% active;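 further: Gal4-VP16 expression switched on by copper sulfate through the metallothionein promoter; potency means the concentration at half of the fitted maximal effect; on the % scale 0 is the no-effect control and ±100 the full control effect; nearly all actives have a fitted effect of over 50% in size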
ELG1 DNA repair = qHTS screen for small molecules that inhibit ELG1-dependent DNA repair in human embryonic kidney (HEK293T) cells expressing luciferase-tagged ELG1 | HEK293T ELG1-luciferase reporter, luminescence, 16 h; DNA damage induced by 5-fluorouridine | Potency, µM (doses to about 46.1 µM), inactives show at the highest dose activity change, negative = inhibition, most hits filed as inhibitors | 330,000 tested, 2.3% active | AID 504467, 2011; further: potency means the concentration at half of the fitted maximal effect; on the % scale 0 is the no-effect control and ±100 the full control effect; nearly all actives have a fitted effect of over 55% in size
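5-Fluorouridine DNA damage + compound/DMSO, 2,000 cells/well, 16 h, 37 °C/5% CO2. ONE-Glo, 30 min RT, luminescence. Readout = decrease in reporter signal.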
Giardia kill = Small Molecules that selectively kill Giardia lamblia: qHTS; 340,000 tested, 0.15% active; Giardia lamblia trophozoite viability; activity change, % at 7.66 µM, hits read low; AID 540267, 2011; in the data active means activity change below about -80%; inconclusive means between about -30% and that limit;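 further: parasites exposed to compound for two days anaerobically before the ATP read; on the % scale 0 is the no-effect control and ±100 the full control effect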
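Luminescence from cellular ATP indicates surviving trophozoites (100 cells/well) following 48 hrs anaerobic compound treatment at 37 deg C; signal develops 15-30 min at room temperature.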
RORg inh = qHTS for inhibitors of ROR gamma transcriptional activity | Nuclear receptor ROR-gamma (Mus musculus), P51450 | Drosophila S2 Gal4-RORgamma UAS-luciferase reporter, 20 h | Potency, µM (top dose mostly 53.6 µM), without a hit: top-dose activity change, negative = inhibition, usual class: inhibitors | 310,000 tested, 5.4% active | AID 2551, 2010; further: potency means the concentration at half of the fitted maximal effect; on the % scale 0 is the no-effect control and ±100 the full control effect; nearly all actives have a fitted effect of over 60% in size
Target sequence (P51450 whole entry, looked up, the tested form may be a part): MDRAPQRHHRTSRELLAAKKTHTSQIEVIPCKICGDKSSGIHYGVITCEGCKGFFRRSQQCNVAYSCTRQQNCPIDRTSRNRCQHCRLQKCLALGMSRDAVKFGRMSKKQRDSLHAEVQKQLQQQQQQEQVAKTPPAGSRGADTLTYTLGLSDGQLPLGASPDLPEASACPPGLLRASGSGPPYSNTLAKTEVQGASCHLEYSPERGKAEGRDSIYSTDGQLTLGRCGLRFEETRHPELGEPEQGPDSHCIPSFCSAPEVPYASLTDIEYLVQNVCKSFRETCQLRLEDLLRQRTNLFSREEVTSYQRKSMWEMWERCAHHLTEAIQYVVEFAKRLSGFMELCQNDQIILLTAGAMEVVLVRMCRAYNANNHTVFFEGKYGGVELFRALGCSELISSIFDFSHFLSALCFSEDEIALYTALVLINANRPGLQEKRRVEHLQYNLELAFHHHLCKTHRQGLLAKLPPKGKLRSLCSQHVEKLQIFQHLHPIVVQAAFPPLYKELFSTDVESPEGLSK
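Luminescence from a UAS-regulated Photinus luciferase reporter in stably transfected Drosophila Schneider cells is measured; decreased signal marks ROR gamma inhibition. Fusion expression is induced by 700 uM copper sulfate for 20 hr.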
BRCA1 expr act = qHTS Assay to Identify Small Molecule Activators of BRCA1 Expression | MCF7-BRCA1-FFLuc reporter, luminescence, 48 h; response scale: scaled: vehicle 0%, 10 µM genistein 100% | 380,000 tested, 1.1% active | Potency, µM (top dose mostly 46.1 µM), inactives show top-dose activation, actives largely listed as activators; further: potency means the concentration at half of the fitted maximal effect; nearly all actives have a fitted effect of over 80% in size
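Luminescence from a BRCA1-driven firefly luciferase in MCF7 cells was the read-out, taken 15 min after substrate addition following 48 h compound exposure at 37 °C. Data were normalized to a 10 microM genistein control and DMSO vehicle.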
The depositor's hits bear a star. Unless noted, the call rests on the fitted dose curve; in most records, active means well fitted curve in the direction sought with a large enough effect; inconclusive means small, poorly fitted or top-dose-only effect, or another doubt; inactive means no such curve, though single readings can be large; an effect the other way counts as inactive or inconclusive.

What do the screens show for `COCc1n[nH]c(=S)n1-c1cccc2ccccc12`?
p53 reactivator: 15%; VP16 counter: -10%; ELG1 DNA repair: 0%; Giardia kill: -7; RORg inh: inconclusive; BRCA1 expr act: -6%

Results for COc1ccc2c(C)nc(N/C(N)=N/S(=O)(=O)c3ccc(C)cc3)nc2c1 ?
p53 reactivator: -10%; VP16 counter: -2%; ELG1 DNA repair: inconclusive; Giardia kill: 11; RORg inh: -3%; BRCA1 expr act: 0%

Results for COC(=O)c1ccc2nc(Nc3nc4c(F)cc(F)cc4s3)sc2c1 ?
p53 reactivator: -12%; VP16 counter: 1.1µM*; ELG1 DNA repair: inconclusive; Giardia kill: -23; RORg inh: 0.32µM*; BRCA1 expr act: -106%

How did O=C(Nc1cccc(S(=O)(=O)N2CCCC2)c1)c1ccc2ccccc2n1 do in these assays?
p53 reactivator: -4%; VP16 counter: 9%; ELG1 DNA repair: 21µM*; Giardia kill: -9; RORg inh: 43%; BRCA1 expr act: 12%

How did Fc1ccc(C2c3[nH]c4ccccc4c3CCN2Cc2cccn2-c2ncccn2)cc1 (stereo not given) do in these assays?
p53 reactivator: -1%; VP16 counter: 7%; ELG1 DNA repair: 4%; Giardia kill: 2; RORg inh: 15%; BRCA1 expr act: -55%

What do the screens show for `Cc1ccc(C(=O)Nc2nnc(-c3ccco3)o2)cc1`?
p53 reactivator: inconclusive; VP16 counter: inconclusive; ELG1 DNA repair: inconclusive; Giardia kill: 0; RORg inh: inconclusive; BRCA1 expr act: 18%

How did COc1cccc(/C=N/Nc2cc(Cl)nc(C)n2)c1O do in these assays?
p53 reactivator: 4%; VP16 counter: 2.8µM*; ELG1 DNA repair: inconclusive; Giardia kill: 11; RORg inh: 0.5µM*; BRCA1 expr act: 60%

Results for CCOc1ccc(CN2CCC(=O)NC2=O)cc1 ?
p53 reactivator: inconclusive; VP16 counter: 5%; ELG1 DNA repair: 6%; Giardia kill: 2; RORg inh: 4%; BRCA1 expr act: 4%

Results for C=C(C)CSc1nnc(-c2cccc(Cl)c2)n1N ?
p53 reactivator: 12%; VP16 counter: 2%; ELG1 DNA repair: inconclusive; Giardia kill: -4; RORg inh: 14%; BRCA1 expr act: 13µM*

Results for COc1ccc(CCn2c(N)c(C#N)c3nc4ccccc4nc32)cc1OC ?
p53 reactivator: -9%; VP16 counter: 12%; ELG1 DNA repair: 23µM*; Giardia kill: -1; RORg inh: 41%; BRCA1 expr act: -24%

How did Cc1ccc(NC(=O)CCC(=O)N/N=C/c2cccs2)cc1C do in these assays?
p53 reactivator: -4%; VP16 counter: -9%; ELG1 DNA repair: -5%; Giardia kill: 4; RORg inh: 29%; BRCA1 expr act: -31%

How did COc1cc(OC)cc(C(=O)NNc2nc3cc4c(cc3s2)OCO4)c1 do in these assays?
p53 reactivator: 9%; VP16 counter: 13µM*; ELG1 DNA repair: 12%; Giardia kill: -22; RORg inh: 4.5µM*; BRCA1 expr act: -27%

How did O=C(CSc1ccccc1)N/N=C/c1ccccc1O do in these assays?
p53 reactivator: 6%; VP16 counter: 1.6µM*; ELG1 DNA repair: -8%; Giardia kill: 17; RORg inh: 0.63µM*; BRCA1 expr act: -17%

What do the screens show for `Cc1ccc(OCCSc2ncccn2)c(C)c1`?
p53 reactivator: 8%; VP16 counter: inconclusive; ELG1 DNA repair: inconclusive; Giardia kill: 8; RORg inh: 10µM*; BRCA1 expr act: inconclusive

What do the screens show for `N#CCCN(Cc1cccnc1)C(=S)NC(=O)c1ccco1`?
p53 reactivator: -3%; VP16 counter: 5%; ELG1 DNA repair: 14%; Giardia kill: 4; RORg inh: -36%; BRCA1 expr act: -3%
